In all, about 400,000 compounds went through this assay and about 2,100 (0.53%) were called active. Roughly 14% stayed inconclusive and do not appear here. How the calls were made is not given here. This excerpt belongs to a sample that is enriched for actives.
molecular target: Ataxin-2 (Homo sapiens) (UniProt Q99700); assay: qHTS for Inhibitors of ATXN expression.; type: functional
Sequence (Q99700 whole entry): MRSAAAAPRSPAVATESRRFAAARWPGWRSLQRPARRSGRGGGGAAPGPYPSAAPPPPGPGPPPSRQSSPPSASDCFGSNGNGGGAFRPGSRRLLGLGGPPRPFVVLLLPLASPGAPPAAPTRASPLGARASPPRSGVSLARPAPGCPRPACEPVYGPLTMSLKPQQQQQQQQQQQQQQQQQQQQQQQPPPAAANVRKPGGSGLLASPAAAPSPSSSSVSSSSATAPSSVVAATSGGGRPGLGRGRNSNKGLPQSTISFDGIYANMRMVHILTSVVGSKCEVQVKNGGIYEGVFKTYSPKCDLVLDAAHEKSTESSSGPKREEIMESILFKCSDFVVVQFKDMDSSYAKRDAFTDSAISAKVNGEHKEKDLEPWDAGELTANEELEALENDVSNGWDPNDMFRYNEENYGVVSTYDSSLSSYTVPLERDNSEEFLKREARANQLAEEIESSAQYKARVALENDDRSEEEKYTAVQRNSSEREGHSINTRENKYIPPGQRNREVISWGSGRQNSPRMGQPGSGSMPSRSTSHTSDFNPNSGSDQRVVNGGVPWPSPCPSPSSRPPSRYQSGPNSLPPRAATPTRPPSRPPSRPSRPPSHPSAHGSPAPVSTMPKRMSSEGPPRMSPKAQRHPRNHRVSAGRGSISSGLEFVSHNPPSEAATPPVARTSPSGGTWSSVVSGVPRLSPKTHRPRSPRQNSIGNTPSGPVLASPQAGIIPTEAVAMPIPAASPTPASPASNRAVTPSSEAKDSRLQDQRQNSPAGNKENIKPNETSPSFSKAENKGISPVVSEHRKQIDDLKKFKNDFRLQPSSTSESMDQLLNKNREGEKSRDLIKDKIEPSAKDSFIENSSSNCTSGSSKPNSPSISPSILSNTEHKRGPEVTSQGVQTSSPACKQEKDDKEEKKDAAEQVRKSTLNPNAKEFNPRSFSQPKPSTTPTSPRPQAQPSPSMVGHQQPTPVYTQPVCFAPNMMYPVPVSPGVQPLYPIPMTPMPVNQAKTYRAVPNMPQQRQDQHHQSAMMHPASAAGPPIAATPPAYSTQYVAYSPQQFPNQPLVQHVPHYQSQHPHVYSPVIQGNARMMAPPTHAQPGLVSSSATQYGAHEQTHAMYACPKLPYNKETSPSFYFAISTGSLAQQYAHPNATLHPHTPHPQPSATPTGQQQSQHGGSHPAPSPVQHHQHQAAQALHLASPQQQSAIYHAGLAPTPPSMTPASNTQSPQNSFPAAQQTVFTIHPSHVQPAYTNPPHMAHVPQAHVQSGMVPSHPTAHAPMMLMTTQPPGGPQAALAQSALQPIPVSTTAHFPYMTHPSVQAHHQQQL

| Structure (SMILES) | Potency |
| --- | --- |
| Cc1cc(NC(=S)NC(=O)c2ccccc2)ccc1-c1cc2ccccc2oc1=O | 17.8 µM (active) |
| c1ccc(-c2cc(-c3ccc(N4CCOCC4)cc3)nc3ccccc23)cc1 | inactive |
| Cc1cc(=O)n2nc(N3CCCC3C(=O)Nc3ccc(C(C)C)cc3)sc2n1 (configuration not stated) | inactive |
| COCCNC(=O)/C(C#N)=C/c1c(N2CCN(C)CC2)nc2c(C)cccn2c1=O | inactive |
| CCOC(=O)c1c(CC(C)C)csc1NC=C1C(=O)CCCC1=O | 39.8 µM (active) |
| CCCCNc1c(-c2ccc(SC(C)CC)cc2)nc2cnccn12 (configuration not stated) | inactive |
| O=C(O)c1cc2c(ncc3c(=O)n(-c4ccccc4)[nH]c32)s1 | inactive |
| C=CCOc1c(Br)cc(C2C3=C(CCCC3=O)N(C)C3=C2C(=O)CCC3)cc1OCC | inactive |
| Nc1c(C(=O)NCCN2CCOCC2)c2nc3ccccc3nc2n1-c1cccc(F)c1 | inactive |
| CCCCn1nc(NC(=O)COC)c2cc3cc(OC)ccc3nc21 | inactive |
| CC(C)c1cccc(-c2csc(C(O)c3ccc(F)c(F)c3)n2)c1 (configuration not stated) | 39.8 µM (active) |
| Cc1cc(C)c(OCCCCNCc2ccccc2)c(Cl)c1 | 39.8 µM (active) |
| CCOc1nc(Nc2ccc([N+](=O)[O-])cc2)nc(NC(C)(C)C)n1 | inactive |
| CCC1C/C(=C\c2cccnc2)C(=O)/C(=C/c2cccnc2)C1 (configuration not stated) | 14.1 µM (active) |
| CCn1nc(C(=O)NNC(=O)c2cc(Cl)ccc2OC)c2ccccc2c1=O | 39.8 µM (active) |
| COc1ccc(NCC(=O)n2c(C)c(C)c3ccccc32)cc1 | inactive |
| O=[N+]([O-])c1ccc(NN=C(Oc2ccccc2)c2ccc([N+](=O)[O-])cc2)cc1 | inactive |
| Cc1nc2c(S(=O)(=O)c3ccccc3)cnn2c(C)c1C | inactive |
| Cc1n[nH]c(C)c1N1C(=O)c2cccc3c(Br)ccc(c23)C1=O | inactive |
| CCOC(=O)c1cccc(Nc2nc(C(=O)OCC)nc3ccccc23)c1 | 39.8 µM (active) |
| Nc1cccc2nc3ccccc3cc12 | inactive |
| CC(=O)N1CCN(S(=O)(=O)c2ccc(F)c(Cl)c2)CC1 | inactive |
| Cc1c(C(=O)Nc2nc3ccccc3[nH]2)oc2ccccc12 | 39.8 µM (active) |
| COc1ccc(CCn2c(=S)[nH]c3cc(C(=O)NCc4ccco4)ccc3c2=O)cc1OC | 28.2 µM (active) |
| COc1cc(/C=C2/SC(=S)N(c3c(C)n(C)n(-c4ccccc4)c3=O)C2=O)ccc1O | 31.6 µM (active) |
| Cn1c(C(=O)N2CCN(C(=O)c3ccco3)CC2)cc2c(=O)n3ccccc3nc21 | inactive |

| Structure (SMILES) | Potency |
| --- | --- |
| Cc1ccc2c(c1)-c1c(cnn1CC(=O)N(Cc1ccco1)C1CCCCC1)CO2 | 37.7 µM (active) |
| NC(S)=NN=C1c2cc(OCCN3CCOCC3)ccc2-c2ccc(OCCN3CCOCC3)cc21 | 7.94 µM (active) |
| CC(C)(CNC(=O)c1ccc(S(=O)(=O)Nc2cccc(C(F)(F)F)c2)cc1)N1CCOCC1 | inactive |
| COc1ccccc1C(=O)Nc1nc2n(n1)C(c1ccc(F)cc1)C=C(c1ccc(Cl)cc1)N2 (configuration not stated) | inactive |
| Cc1cccn2c(=O)c3cc(C(=O)NC4CCCC4)c(=N)n(CC4CCCO4)c3nc12 (configuration not stated) | inactive |
| CCc1cc(=O)oc2c(C)c(O)c(CN(C)C)cc12 | inactive |
| COc1ccc(Nc2ccnc(Nc3ccc(OC)cc3)n2)cc1 | inactive |
| Cc1c(C)c2cc3c(c(C)c2oc1=O)OCN(CCc1ccc(F)cc1)C3 | inactive |
| CC(=O)c1ccc2cccc3c2c1NC(C)=N3 | inactive |
| Cc1ccnc2c1ccc1c(C)ccnc12 | 5.32 µM (active) |
| N#Cc1cnn2c(-c3cccc([N+](=O)[O-])c3)ccnc12 | inactive |
| O=C(C=Cc1ccccc1)CC(c1ccccc1)N1CCOCC1 (configuration not stated) | 28.2 µM (active) |
| Cc1cnc2c(c1)C(=O)c1ccccc1-2 | inactive |
| N#C/C(=C\c1ccc2c(c1)OCCO2)C(=O)Nc1nccs1 | inactive |
| CN(CCc1ccccc1)C(C(=O)Nc1ccc2c(c1)OCCO2)c1ccnc2ccccc12 (configuration not stated) | 35.5 µM (active) |
| O=S(=O)(Nc1ccc(C(O)(C(F)(F)F)C(F)(F)F)cc1)c1ccc(Cl)c2nonc12 | 22.4 µM (active) |
| COc1cccc(CNC(=O)Cc2csc(Nc3nc(S)nc4ccccc34)n2)c1 | inactive |
| Nc1[nH]cnc2c(C3OC(CO)C(O)C3O)cnc1-2 (configuration not stated) | 0.299 µM (active) |
| COc1ccc(-c2nn(-c3ccccc3)cc2C(=O)Nc2ccc(C(=O)O)cc2)cc1OC | inactive |
| COc1ccc(N2C(=O)CC(Nc3ccc(C(=O)O)cc3)C2=O)cc1OC (configuration not stated) | inactive |
| COc1ccc(C(=O)/C=C/c2ccc(O)cc2)c(O)c1C/C=C(\C)CCC=C(C)C | 39.8 µM (active) |
| COc1ccc(-c2ccc3c(N)c(C(=O)NC(C)C)sc3n2)cc1OC | inactive |
| O=C(/C=C/c1ccc([N+](=O)[O-])o1)NNC(=O)c1ccc(F)cc1 | 7.08 µM (active) |
| CN(CC(=O)Nc1ccccc1Cl)C1CCS(=O)(=O)C1 (configuration not stated) | inactive |
| Cc1ccc(CCC(=O)Nc2ccc(Br)cc2)o1 | inactive |
| COc1ccc(Cn2c(C(=O)O)c(CNCCc3cc(OC)ccc3OC)c3ccc(C)cc32)cc1 | 22.4 µM (active) |

| Structure (SMILES) | Potency |
| --- | --- |
| COc1ccc2cc(-c3nc(Cl)c4c5c(sc4n3)CCCC5)c(=O)oc2c1 | inactive |
| COc1ccc(CNC(=O)C(C#N)c2nc3ccccc3nc2N2CCCC2)cc1 (configuration not stated) | inactive |
| Oc1c(N=NC(S)=Nc2ccccc2F)c2ccccc2n1Cc1ccc(Cl)cc1 | inactive |
| CN(C)CCN=c1cc(-c2ccccc2)oc2ccc(Cl)cc12 | inactive |
| COc1ccc2nc(C)cc(SCC(=O)N/N=C/c3cccc4ccccc34)c2c1 | 22.4 µM (active) |
| COc1cccc(/C=N/NC(=O)c2ccc(=O)n(C)c2)c1O | inactive |
| CCCO/C(O)=C1\C(C)=NC2=C(C(=O)CC(C)(C)C2)C1c1cccnc1 (configuration not stated) | inactive |
| COc1ccc(C2C=C(C)Nc3nc4ccccc4n32)cc1 (configuration not stated) | inactive |
| Oc1ccccc1/C=N/n1c(S)nnc1COc1ccccc1 | inactive |
| CC(=O)c1sc(Nc2nc3cc4c(cc3s2)OCO4)nc1C | inactive |
| Cc1c(N(C)S(=O)(=O)c2cccc(C(=O)NCc3cccnc3)c2)c(=O)n(-c2ccccc2)n1C | inactive |
| Cc1cc(S(=O)(=O)NC(C)C)ccc1OCC(=O)NCc1ccccc1 | inactive |
| Cc1ccc(C(C)NC(=O)C2CCCC2)c(C)c1 (configuration not stated) | inactive |
| Cc1nn(CC(=O)N2CCN(c3ccc(Cl)cc3)CC2)c(=O)c2cccn12 | inactive |
| CC(C)(C)C(CN1CCCC1)OC(=O)c1ccccc1 (configuration not stated) | inactive |
| COc1cc(C(=S)N2CCOCC2)ccc1OC(=O)c1ccc(Br)cc1 | inactive |
| Cc1cc(N2CCCC2)c(F)cc1/C=C\[N+](=O)[O-] | inactive |
| O=C(CSc1nc2ccccc2n1Cc1ccc(Cl)cc1)N/N=C/c1ccc(C(=O)O)cc1 | inactive |
| C#CCOCCOCCOCCNc1nc(N2CCOCC2)nc(N2CCN(C(=O)[C@H]([C@@H](C)CC)n3cc([C@@H](N)Cc4ccc(O)cc4)nn3)CC2)n1 | 35.5 µM (active) |
| CC/C(=N\Nc1ccc([N+](=O)[O-])cc1[N+](=O)[O-])c1ccc(O)cc1 | 8.91 µM (active) |
| Nc1nc(N)c2cc(CNc3ccc(Cl)c(Cl)c3)ccc2n1 | 11.2 µM (active) |
| CCN(CC)c1ccc2cc(C=O)c(=O)oc2c1 | inactive |
| CCC(c1nnnn1Cc1ccco1)N(CCc1ccccc1)Cc1cc2cc(C)ccc2nc1O (configuration not stated) | 39.8 µM (active) |
| COc1cc(C)c(/C=C(\C#N)C(=O)Nc2ccc(C)cc2)cc1C(C)C | inactive |
| COC(=O)c1ccc(N2C(c3cc(OC)cc(OC)c3)=Cc3ccc(-c4ccc(C(N)=O)cc4)cc3C2CC(=O)C2CC2)cc1 (configuration not stated) | inactive |
| COCc1cc(C)nc2sc(C(=O)Nc3ccccc3OC)c(N)c12 | inactive |

| Structure (SMILES) | Potency |
| --- | --- |
| CCN1C(=O)c2cccc3c(S(=O)(=O)NCC4CCCO4)ccc1c23 (configuration not stated) | inactive |
| CCCCOc1ccc(N(CC(=O)NCc2ccco2)C(=O)CCC(=O)Nc2nccs2)cc1 | inactive |
| COc1cc(N2N=C(c3ccccc3)CC2c2ccccc2)c(C=O)cc1C=O (configuration not stated) | inactive |
| CCN(CC)C1=CC2=CC(=C(C#N)C#N)CCC2CC1 (configuration not stated) | inactive |
| CCOC(=O)c1c(NC(=O)c2nn(C)cc2[N+](=O)[O-])sc(C)c1C | inactive |
| CCc1ccc(N(C(=O)c2snc(C(N)=O)c2N)C(C(=O)NC2CCCC2)c2ccncc2)cc1 (configuration not stated) | inactive |
| O=C(Cc1cc(O)nc(O)n1)NCCN1CCOCC1 | inactive |
| Cc1cc(N2CCN(C)CC2)nc2ccc(NC(S)=NCCN3CCc4ccccc4C3)cc12 | 28.2 µM (active) |
| CCOc1ccccc1-n1c(N)c(C(=O)OC)c2nc3ccccc3nc21 | inactive |
| COc1ccc(NC(=O)CCC(=O)NCc2ccco2)c([N+](=O)[O-])c1 | inactive |
| N=c1c(C(=O)NCc2ccc(F)cc2)cc2c(=O)n3ccccc3nc2n1CC1CCCO1 (configuration not stated) | inactive |
| CCOc1ccc(N2CC(c3nc4ccccc4n3CCCOc3ccccc3)CC2=O)cc1 (configuration not stated) | 22.4 µM (active) |
| CN(C)C(CNc1ccc(S(C)(=O)=O)cc1[N+](=O)[O-])c1ccccc1 (configuration not stated) | inactive |
| COCCC(=O)NCC1Cc2cc(Cl)cc(-c3ccc4[nH]ccc4c3)c2O1 (configuration not stated) | inactive |
| c1ccc(C2=NN=C(c3ccncc3)c3ccc4ccccc4c3N2)cc1 | inactive |
| CCN(CC)c1ccc2cc(S(=O)(=O)c3ccc(Cl)cc3)c(=O)oc2c1 | inactive |
| N#Cc1ccc2sn(-c3ccccc3)c(=O)c2c1 | 22.4 µM (active) |
| CC(=O)c1c(C)[nH]c(C(=O)COC(=O)COc2ccccc2F)c1C | inactive |
| CCN1C(=O)/C(=C/C2=Cc3ccccc3OC2C)SC1=S (configuration not stated) | inactive |
| Cc1nc(N2N=C3/C(=C/c4ccc(F)cc4)CCCC3C2c2ccc(F)cc2)sc1C(=O)N(C)C (configuration not stated) | inactive |
| COc1ccc(-c2cc(C(=O)OCC(=O)Nc3cc(C)on3)c3ccccc3n2)cc1OC | inactive |
| COc1ccccc1NC(=O)N1CCN(c2ccc3nnc(-c4ccc(F)cc4)n3n2)CC1 | 25.1 µM (active) |
| O[C@@H]1[C@@H]2c3cc4c(cc3CN3CCC(=C[C@@H]1O)[C@H]23)OCO4 | 6.31 µM (active) |
| O=C(O)COc1ccc(/C=C/c2nc3ccc([N+](=O)[O-])cc3s2)cc1 | inactive |

From ChEMBL document CHEMBL1201862, “PubChem BioAssay data set” (2004)
